# Reference: PubChem BioAssay (EPA / NIEHS)
# Values joined by “and” are separate entries in the source; they are usually repeats but may differ in a detail not shown here. Identical values can stand only once. A structure can be active in one record and inactive in another. Active and inactive are the calls of the source. How the source made its calls: active means hit-call score of the fitted dose curve at least 0.9, where 1 is the maximum; inactive means score below 0.9.
# Experiments:
# [1] = read-out: Vascular cell adhesion molecule 1 (VCAM1), VCAM1 (gene 7412); experiment: BSK_4H_VCAM1: BioMAP Diversity Plus: 4H Assay for Vascular cell adhesion molecule 1 (VCAM1) Biomarker Activity (AID 2283033); conditions: primary human endothelial cells (HUVEC); actives raise or lower the signal
# Outline: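 VCAM-1 ELISA read 24 h after chemical dosing of HUVEC in the BioMAP 4H system, with gain or loss of signal fitted relative to DMSO. Parallel SRB staining (560 nm) checked overt cytotoxicity.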
# [2] = read-out: Interferon-gamma inducible Protein 10 (IP10), CXCL10 (gene 3627); experiment: BSK_BE3C_IP10: BioMAP Diversity Plus: BE3C Assay for Interferon-gamma inducible Protein 10 (IP10) Biomarker Activity (AID 2283034); conditions: primary human bronchial epithelial cells; actives raise or lower the signal
# Outline: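 IP-10 quantified by ELISA in human primary bronchial epithelial cell cultures at 24 hours post-dosing. Gain or loss of signal fitted relative to DMSO; parallel SRB staining assessed overt cytotoxicity.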
# [3] = read-out: Monokine induced gamma interferon (MIG), CXCL9 (gene 4283); experiment: BSK_BE3C_MIG: BioMAP Diversity Plus: BE3C Assay for Monokine induced gamma interferon (MIG) Biomarker Activity (AID 2283035); conditions: primary human bronchial epithelial cells; actives raise or lower the signal;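 further: MIG protein measured by ELISA in BE3C cultures after 24 h of dosing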
# Outline: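 hu bronchial epithelial 1° cells, 24 h cpd; MIG by ELISA; bidirectional fit, DMSO = baseline.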
# [4] = read-out: Plasminogen activator inhibitor-1 (PAI1), SERPINE1 (gene 5054); experiment: BSK_BE3C_PAI1: BioMAP Diversity Plus: BE3C Assay for Plasminogen activator inhibitor-1 (PAI1) Biomarker Activity (AID 2283037); conditions: primary human bronchial epithelial cells; actives raise or lower the signal
# Outline: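 PAI-1 was measured by ELISA in human primary bronchial epithelial cultures 24 h after chemical dosing, with cytotoxicity checked by SRB total-protein staining in parallel cultures. Activity was fitted in both directions relative to DMSO.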
# [5] = read-out: Urokinase-type plasminogen activator receptor (uPAR), PLAUR (gene 5329); experiment: BSK_BE3C_uPAR: BioMAP Diversity Plus: BE3C Assay for Urokinase-type plasminogen activator receptor (uPAR) Biomarker Activity (AID 2283039); conditions: primary human bronchial epithelial cells; actives raise or lower the signal;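 further: cells exposed to compound for one day before measurement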
# Outline: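 uPAR levels were measured by ELISA after 24 h compound treatment of primary human bronchial epithelial cells, fitted in both directions relative to DMSO. Parallel SRB staining served as the cytotoxicity read-out.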
# [6] = read-out: Interleukin-6 (IL6), IL6 (gene 3569); experiment: BSK_CASM3C_IL6: BioMAP Diversity Plus: CASM3C Assay for Interleukin-6 (IL6) Biomarker Activity for (AID 2283040); conditions: primary human coronary artery smooth muscle cells; actives raise or lower the signal
# [7] = read-out: Interleukin-8 (IL8), CXCL8 (gene 3576); experiment: BSK_CASM3C_IL8: BioMAP Diversity Plus: CASM3C Assay for Interleukin-8 (IL8) Biomarker Activity (AID 2283042); conditions: primary human coronary artery smooth muscle cells; actives raise or lower the signal;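 further: IL-8 protein level quantified by ELISA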
# [8] = read-out: Human Leukocyte Antigen - DR isotype (HLADR), HLA-DRA (gene 3122); experiment: BSK_CASM3C_HLADR: BioMAP Diversity Plus: CASM3C Assay for Human Leukocyte Antigen - DR isotype (HLADR) Biomarker Activity (AID 2283043); conditions: primary human coronary artery smooth muscle cells; actives raise or lower the signal;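 further: cell-surface HLA-DR protein level quantified by ELISA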
# [9] = read-out: Macrophage colony-stimulating factor (MCSF), CSF1 (gene 1435); experiment: BSK_CASM3C_MCSF: BioMAP Diversity Plus: CASM3C Assay for Macrophage colony-stimulating factor (MCSF) Biomarker Activity (AID 2283044); conditions: primary human coronary artery smooth muscle cells; actives raise or lower the signal;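 further: M-CSF protein amount quantified by ELISA after 24 h exposure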
# [10] = read-out: Low-density lipoprotein receptor (LDLR), LDLR (gene 3949); experiment: BSK_CASM3C_LDLR: BioMAP Diversity Plus: CASM3C Assay for Low-density lipoprotein receptor (LDLR) Biomarker Activity (AID 2283045); conditions: primary human coronary artery smooth muscle cells; actives raise or lower the signal;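 further: LDLR protein level on the cell surface quantified by ELISA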
# [11] = read-out: Monocyte Chemoattractant Protein-1 (MCP1), CCL2 (gene 6347); experiment: BSK_CASM3C_MCP1: BioMAP Diversity Plus: CASM3C Assay for Monocyte Chemoattractant Protein-1 (MCP1) Biomarker Activity (AID 2283046); conditions: primary human coronary artery smooth muscle cells; actives raise or lower the signal;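 further: MCP-1 level quantified by ELISA 24 h after dosing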
# [12] = BSK_CASM3C_Proliferation: Cell Proliferation Assessment in the BioMAP Diversity Plus: CASM3C Assay (AID 2283047); conditions: primary human coronary artery smooth muscle cells;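 further: sulforhodamine B total protein stain as relative cell number at 560 nm; sub-confluent cells exposed 48 h before staining; fitted both ways against DMSO so gain or loss of cell number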
# [13] = read-out: Monokine induced gamma interferon (MIG), CXCL9 (gene 4283); experiment: BSK_CASM3C_MIG: BioMAP Diversity Plus: CASM3C Assay for Monokine induced gamma interferon (MIG) Biomarker Activity (AID 2283048); conditions: primary human coronary artery smooth muscle cells; actives raise or lower the signal;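 further: MIG protein level measured by ELISA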
# [14] = read-out: serum amyloid A (SAA), SAA1 (gene 6288); experiment: BSK_CASM3C_SAA: BioMAP Diversity Plus: CASM3C Assay for serum amyloid A (SAA) Biomarker Activity (AID 2283049); conditions: primary human coronary artery smooth muscle cells; actives raise or lower the signal;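 further: SAA protein level quantified by ELISA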
# [15] = BSK_CASM3C_SRB: Viability Assessment in the BioMAP Diversity Plus: CASM3C Assay (AID 2283050); conditions: primary human coronary artery smooth muscle cells
# [16] = read-out: Thrombomodulin, THBD (gene 7056); experiment: BSK_CASM3C_Thrombomodulin: BioMAP Diversity Plus: CASM3C Assay for Thrombomodulin Biomarker Activity (AID 2283051); conditions: primary human coronary artery smooth muscle cells; actives raise or lower the signal;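 further: thrombomodulin protein level measured by ELISA 24 h after dosing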
# [17] = read-out: Tissue Factor, F3 (gene 2152); experiment: BSK_CASM3C_TissueFactor: BioMAP Diversity Plus: CASM3C Assay for Tissue Factor Biomarker Activity (AID 2283052); conditions: primary human coronary artery smooth muscle cells; actives raise or lower the signal;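 further: cell surface tissue factor protein level read by ELISA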
# [18] = read-out: Urokinase-type plasminogen activator receptor (uPAR), PLAUR (gene 5329); experiment: BSK_CASM3C_uPAR: BioMAP Diversity Plus: CASM3C Assay for Urokinase-type plasminogen activator receptor (uPAR) Biomarker Activity (AID 2283054); conditions: primary human coronary artery smooth muscle cells; actives raise or lower the signal;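 further: cell-surface uPAR protein level quantified by ELISA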
# [19] = read-out: Vascular cell adhesion molecule 1 (VCAM1), VCAM1 (gene 7412); experiment: BSK_CASM3C_VCAM1: BioMAP Diversity Plus: CASM3C Assay for Vascular cell adhesion molecule 1 (VCAM1) Biomarker Activity (AID 2283055); conditions: primary human coronary artery smooth muscle cells; actives raise or lower the signal;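 further: VCAM-1 protein level quantified by ELISA on the cells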
# [20] = read-out: Collagen III, COL3A1 (gene 1281); experiment: BSK_hDFCGF_CollagenIII: BioMAP Diversity Plus: hDFCGF Assay for Collagen III Biomarker Activity (AID 2283056); conditions: primary human foreskin fibroblasts; actives raise or lower the signal
# Outline: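 Cells: human foreskin fibroblasts, primary. Dosing followed by 24 h incubation, then ELISA for collagen III. Both increases and decreases scored relative to DMSO.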
# [21] = read-out: Epidermal growth factor receptor (EGFR), EGFR (gene 1956); experiment: BSK_hDFCGF_EGFR: BioMAP Diversity Plus: hDFCGF Assay for Epidermal growth factor receptor (EGFR) Biomarker Activity (AID 2283057); conditions: primary human foreskin fibroblasts; actives raise or lower the signal
# Outline: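 EGFR levels by ELISA in human dermal fibroblast cultures, 24 h post-treatment, fitted bidirectionally versus DMSO. Parallel wells stained with sulforhodamine B to detect overt cytotoxicity.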
smiles,measurement,setting,value
[Cd+2].[Cl-].[Cl-],AC50,[1],31.6 µM (active) and 27.1 µM (active)
same,AC50,[2],20 µM (active)
same,outcome,[2],inactive
same,outcome,[3],inactive
same,AC50,[4],3.97 µM (active)
same,outcome,[4],inactive
same,outcome,[5],inactive
same,AC50,[6],4.02 µM (active) and 2.92 µM (active)
same,outcome,[7],inactive
same,AC50,[8],9.22 µM (active) and 6.47 µM (active)
same,AC50,[9],6.22 µM (active) and 3.72 µM (active)
same,AC50,[10],6.42 µM (active) and 6.31 µM (active)
same,AC50,[11],7.14 µM (active) and 4.39 µM (active)
same,AC50,[12],2.7 µM (active) and 2.27 µM (active)
same,AC50,[13],4.6 µM (active) and 4.58 µM (active)
same,AC50,[14],3.68 µM (active) and 2.71 µM (active)
same,AC50,[15],15.4 µM (active) and 15.2 µM (active)
same,outcome,[16],inactive
same,AC50,[17],5.81 µM (active) and 8.45 µM (active)
same,AC50,[18],9.94 µM (active) and 6.24 µM (active)
same,AC50,[19],4.05 µM (active) and 3.51 µM (active)
same,AC50,[20],3.57 µM (active) and 4.55 µM (active)
same,AC50,[21],0.156 µM (active)
